Measured values as given in PubChem BioAssay.
Calls of active or inactive are those of the source. No rule for the calls is given here.

Test: inhibition of 3D7 malaria parasite growth – strain 3D7 (AID 2306);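 also: 0% = DMSO wells and 100% = chloroquine plus artemisinin control wells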
Settings: P. falciparum 3D7 erythrocytic growth, LDH absorbance, 72 h; at 2 µM; stronger effect = higher value

Growth inhibition, active:
O[C@@H](c1ccccc1)[C@@H]1CN(Cc2ccccc2)CC[C@@]1(O)c1ccccc1 91%, CC(NC(=O)c1ccc(O)c(-c2ccc(Cl)c(Cl)c2)c1)C(=O)NCCN1CCCCC1 (centres undefined) 97%, CCCC(=O)Nc1ccc(OCCCCN(CC(C)(C)C)c2ccc(C#N)c(C(F)(F)F)c2)cc1 83%, O=C(Nc1ccc2nc3n(c(=O)c2c1)CCCCC3)C(=O)N1CCC(Cc2ccccc2)CC1 91%, CCCC(C)NC(=O)[C@H](CC1CCCCC1)NC(=O)c1ccc(O)c(-c2ccc(OC)cc2)c1 (some centres undefined) 89%, Cc1cccc(-c2cc3cc(Nc4ccnc5cc(-c6nccs6)ccc45)ccc3[nH]2)c1 101%, CCCc1cc(Cc2cnc(N)nc2N)cc(CCC)c1OCCCCC(=O)OC 94%, CCN(CCCN1CCCCC1)c1cc(C)nc(Nc2cc(F)cc(F)c2)n1 102%, CC(C)(Oc1c(C2CCN(CCCCNC(=O)c3ccc(-c4ccc(Cl)cc4)cc3)CC2)ccc2c1CCCC2)C(N)=O 93%, CCOc1cc(C)c(C2CCN(CCCCNC(=O)c3ccc(NC(=O)c4ccc(Cl)cc4)cc3)CC2)cc1C 100%, Cc1nc(C)c(CC(=O)Nc2ccc(-c3cccc(-c4nc5c(C)cccc5[nH]4)c3)cc2)s1 101%, Cn1nc(C(F)(F)F)c(-c2ccc(F)cc2)c1NC(=O)Nc1ccccc1 101%, CC(C)Cn1c(N)cc(=O)n(C)c1=O 100%, O=C(Cn1c(CCc2cccc(F)c2F)nc(=O)c2ccccc21)N(CCCN1CCCCC1)Cc1ccc(-c2ccc(C(F)(F)F)cc2)cc1 103%, CCOc1cc(C)ccc1C1CCN(CCCCNC(=O)c2nc(-c3ccc(C(F)(F)F)cc3)[nH]c2C)CC1 100%, Cc1sc2nc(CN3CCCC3)nc(-n3c(NCCO)nc4ccccc43)c2c1C 96%, Fc1cccc(CNc2ncc(-c3ccsc3)c(-c3nccs3)n2)c1 91%, O=C(/C=C/c1ccc(Cl)c(Cl)c1)NCCCCCCN1CCCN(C(=O)Nc2ccc(F)c(Cl)c2)CC1 98%, Cc1ccc(C(=O)N2CCN(Cc3nccs3)CC2)cc1 86%, O=C(c1ccccc1)N(Cc1ccccc1-c1ccc(CNCCc2ccccc2)cc1)C1CCN(Cc2ccccc2)CC1 95%, CC(=O)N(C)c1cccc(C(=O)Nc2cccc(-c3ccc(-c4nc5ccc(C(F)(F)F)cc5[nH]4)cc3)c2)c1 90%, Nc1nc(N)c2c(ccc3c2ccn3CCCC2CCCNC2)n1 (centres undefined) 98%, COc1cc(C(C)C)nc2ccc(NC(=O)c3ccc(C(=O)Nc4ccc5nc(C(C)C)cc(OC)c5c4)cc3)cc12 95%, COc1cccc(C(=O)[C@H]2C[C@@H]2CN(C)CC(O)c2cc(C)c(OC)cc2C)c1 (some centres undefined) 88%, Cc1sc(C)c(CNCCCNc2cc(=O)c3ccccc3[nH]2)c1Br 93%, CC(C)Cn1cc(C2CCN(CCN3CCC(CNC(=O)c4ccc(NC(=O)c5cc(Cl)cc(Cl)c5)cc4)CC3)CC2)c2ccccc21 91%, CC(C)c1sc(-c2ccc(C(C)(C)C)cc2)nc1C(=O)NCCCN1CCCC1=O 96%, COC(=O)C(C)(C)Cc1c(SC(C)(C)C)c2cc(C(C)C)ccc2n1Cc1ccc(Cl)cc1 96%, COc1cc(/C=C/C(=O)NCC(CCNc2cc(=O)c3ccccc3[nH]2)NCc2cc(Br)cc(Br)c2)cc(OC)c1 (centres undefined) 90%, CCC(C)CN1C(=O)C(c2ccccc2)(c2ccccc2)N=C1N (centres undefined) 98%, CCOc1ccc(-c2nonc2NC(=O)c2ccccc2Cl)cc1OCC 101%, Cc1noc(C)c1-c1cccc(CNCc2ccc(-c3cccc(-c4nc5ccc(C(F)(F)F)cc5[nH]4)c3)cc2)c1 101%, COc1c(C2CCN(CCCCNC(=O)c3cc(-c4ccc(C#N)cc4)n[nH]3)CC2)ccc2c1CCCC2 86%, COc1ccc2nccc(NC(=O)N3CCC(NCCOc4cc(F)cc(F)c4)CC3)c2n1 86%, CC(=O)c1cc(N2CCCC2)ccc1N 97%, C=C(C)Cn1cc(C2CCN(CCN3CCC(CNC(=O)c4ccc(-c5ccc(C#N)cc5)cc4)CC3)CC2)c2ccccc21 99%, O=C(Nc1ccc(-c2ccc(-c3nc4ccc(C(F)(F)F)cc4[nH]3)s2)cc1)c1cnc[nH]1 92%, O=C(/C=C/c1ccc(CNCCN2CCOCC2)cc1)NCCc1ccccc1 94%, CCCCN1CCCC[C@H]1[C@@H](O)c1ccnc2ccc(OCC)cc12 100%
